Source: PubChem BioAssay
A number with no mark means an inactive call. No rule for the calls is given here.

Each compound was assayed against Pantothenate synthetase (Mycobacterium tuberculosis (strain ATCC 25618 / H37Rv)) (UniProt P9WIL5) (assay: Recombinant Mtb pantothenate synthetase (PanC) inhibitors, coupled enzyme, confirmatory (AID 375;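 also: 0% = full reaction with vehicle and 100% = no enzyme background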)). Details: coupled enzyme assay; at 10 µM, hits give high values.
Pantothenate synthetase (Mycobacterium tuberculosis (strain ATCC 25618 / H37Rv)), sequence (P9WIL5 whole entry, looked up): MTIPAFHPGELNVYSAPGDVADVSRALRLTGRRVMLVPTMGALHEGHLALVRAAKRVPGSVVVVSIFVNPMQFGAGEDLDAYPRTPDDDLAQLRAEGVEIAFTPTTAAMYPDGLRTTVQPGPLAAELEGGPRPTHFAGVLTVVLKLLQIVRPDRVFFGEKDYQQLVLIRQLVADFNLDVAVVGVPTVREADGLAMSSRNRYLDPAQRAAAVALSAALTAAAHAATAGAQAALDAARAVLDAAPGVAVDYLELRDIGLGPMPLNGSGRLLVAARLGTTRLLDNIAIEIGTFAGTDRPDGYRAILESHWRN
`O=C(NCC1CCCO1)C1CCCN(Cc2cnn(-c3ccccc3)c2-n2cccc2)C1` (stereo not given) showed an inhibition of 0%. `Cc1csc(SCc2nc3sc4c(c3c(=O)[nH]2)CCC4)n1` showed an inhibition of 0%. `CS(=O)(=O)N(CC(=O)N1CCN(c2cccc(Cl)c2)CC1)C1CCCCC1` showed an inhibition of 0%. `Cc1ccc(S(=O)(=O)Cn2nnnc2CN(Cc2ccco2)CC2CCCO2)cc1` (stereo not given) gave an inhibition of 3%. Compound `CC(C)COC(=O)NCC12C=CC(O1)C1C(=O)N(c3ccc(Cl)cc3)C(=O)C12` (stereo not given) has an inhibition of 0%. `CC(=O)Nc1ccc(S(=O)(=O)NCC(C)NS(=O)(=O)c2ccc(NC(C)=O)cc2)cc1` (stereo not given) gave an inhibition of 2%. `CC(C)(C)C(=O)OCC1OC(n2cnc(C(N)=O)n2)C(O)C1O` (stereo not given) gave an inhibition of 3%. For `CN1CCN(CC(=O)N2c3ccccc3C(=O)Nc3cccnc32)CC1`, the inhibition was 4%. Compound `COc1ccccc1NC(=O)CSC1CC(=O)N(c2ccc3c(c2)OCO3)C1=O` (stereo not given) has an inhibition of 0%. Work on `CC(C)(C)NC(=O)Cn1nnnc1-c1nonc1N` yielded an inhibition of 4%. Work on `Cc1ccccc1Nc1cc2ccccc2c(=O)[nH]1` yielded an inhibition of 2%. `COc1ccc(N2CCN(CCCNS(=O)(=O)c3c(C)noc3/C=C/N(C)C)CC2)cc1` showed an inhibition of 15%. Work on `CCC(=O)O[C@]1(C(=O)CCl)[C@@H](C)C[C@H]2[C@@H]3CCC4=CC(=O)C=C[C@]4(C)[C@@]3(F)[C@@H](O)C[C@@]21C` yielded an inhibition of 0%. With `Cc1nnc(SCCCn2c(N3CCCCC3)nc3c2c(=O)[nH]c(=O)n3C)s1` the inhibition was 0%. Compound `CN(C)C(CNC(=O)Nc1cccc(Cl)c1)c1cccnc1` (stereo not given) has an inhibition of 0%.
